Only some compounds are listed: those with a hit (about 11% of all), similar ones and a draw of the others.
USP28 inh: human USP28 deubiquitinase inhibition | inhibition, % at 25 µM | AID 1645857 | Q96RU2 | purified USP28, Ub-rhodamine cleavage fluorescence, 30 min | actives 3% (n = 47,000)
USP30 block: human USP30 deubiquitinase inhibition | inhibition, % at 25 µM | AID 1645860 | purified USP30, Ub-rhodamine cleavage fluorescence | actives 5.3% (n = 47,000)
USP17 block: blocks human USP17 ubiquitin-rhodamine cleavage | inhibition, % at 50 µM | A8MUK1 | AID 1645855 | actives 6.5% (n = 47,000) | purified USP17, Ub-rhodamine cleavage fluorescence, 3 h
Target sequence (A8MUK1 whole entry, looked up): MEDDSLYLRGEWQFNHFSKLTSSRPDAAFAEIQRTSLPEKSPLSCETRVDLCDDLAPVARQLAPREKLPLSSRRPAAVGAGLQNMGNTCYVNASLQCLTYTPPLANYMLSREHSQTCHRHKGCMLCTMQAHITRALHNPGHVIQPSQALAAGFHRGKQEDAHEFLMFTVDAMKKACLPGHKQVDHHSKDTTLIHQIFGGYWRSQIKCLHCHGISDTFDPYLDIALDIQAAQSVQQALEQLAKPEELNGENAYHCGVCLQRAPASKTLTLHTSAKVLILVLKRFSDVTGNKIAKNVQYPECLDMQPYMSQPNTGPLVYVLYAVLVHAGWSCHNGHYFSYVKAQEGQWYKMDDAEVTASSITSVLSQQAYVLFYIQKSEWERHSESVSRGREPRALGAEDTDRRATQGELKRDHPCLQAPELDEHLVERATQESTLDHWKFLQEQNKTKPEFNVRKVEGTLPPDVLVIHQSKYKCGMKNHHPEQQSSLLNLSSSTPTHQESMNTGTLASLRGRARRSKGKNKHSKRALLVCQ
* = called active by the depositor; i = inactive; · = no result given. No stated cut-off is given here; in the data, active means inhibition above about 30%; inactive means the rest.

SMILES	USP28 inh	USP30 block	USP17 block
CC(C)Cn1cnc2c1c(=O)n(CC(=O)NCCc1ccc(F)cc1)c(=O)n2Cc1ccccc1	12	43*	24
COc1cccc(S(=O)(=O)N2CCn3nc(C(C)(C)C)cc3C2)c1	21	79*	12
c1ccc(-n2nnc(-c3noc(-c4cccnc4)n3)c2-c2ccncc2)cc1	11	54*	16
CCC(C)n1nnc2cc(S(=O)(=O)N3CCC(C(=O)NCc4ccco4)CC3)ccc21 (configuration not stated)	-9	-15	-15
COc1ccccc1N1CCN(C(=O)c2[nH]c3ccccc3c2NC(=O)c2cccc(C)c2)CC1	-14	-31	-12
O=C(c1cc(S(=O)(=O)N2CCCCC2)c[nH]1)N1CCC(N2CCCCC2)CC1	4	13	1
O=C(Nc1ccccc1)N1CCCC2(CCCN2Cc2ccccc2F)C1 (configuration not stated)	-1	32*	3
CCOC(=O)c1cc(OCC(=O)Nc2ccccc2)c2cc(Cl)ccc2n1	-6	-5	40*
O=C(c1nc(-c2cn(-c3cccc(F)c3)nn2)no1)N1CCOCC1	-5	-1	-7
O=C(Cc1nc2ccccc2[nH]1)NCc1ccc(F)cc1	2	-10	2
O=C1NC2(CCCc3ccccc32)C(=O)N1Cc1ccccc1F (configuration not stated)	-4	-12	-10
C=C(Br)CSc1nc(N)c2c3c(sc2n1)COC(C)(C)C3	-66	-180	-60
O=C(/C=C/c1ccc(Br)cc1)Nc1cnc2ccccc2c1	-3	-1	11
CC(NC(=O)c1ccccc1)c1nc2ccccc2[nH]1 (configuration not stated)	·	·	-7
CC(=O)NC(Cc1cccc(F)c1)C(=O)NC1CCN(C(=O)C2CCCCC2)CC1 (configuration not stated)	7	10	0
CC(=O)N(O)CCC[C@@H]1NC(=O)[C@H](CCCN(O)C(C)=O)NC1=O	19	-11	36*
Cc1ccc(NC(=O)C2C3C=CC4(O3)C2C(=O)N(CCc2ccccc2)C4C(=O)NC2CCCCC2)cc1C (configuration not stated)	8	28	30*
O=C(CCc1nc(CSc2nnc(-c3ccncc3)o2)no1)Nc1ccccc1	-10	8	-36
O=C(CCCCCn1c(=O)c2sccc2n(CC(=O)c2ccccc2)c1=O)Nc1ccccc1	3	24	-1
CC(C)N1CCC2(CC1)Nc1ccccc1C(=O)N2Cc1ccccc1	0	0	1
O=C(Nc1ccc2c(c1)OCO2)c1cncc(NS(=O)(=O)c2ccc3c(c2)OCCO3)c1	-47	-282	-41
Cc1c(C(=O)NCc2ccccc2Br)cc(-c2ccccc2)n1C	22	32*	20
CC(/C=C/C(=O)NO[C@@H]1O[C@H](CO)[C@@H](O)[C@H](O)[C@H]1O)=C\C(C)C(=O)c1ccc(N(C)C)cc1 (some centres not stated)	18	19	43*
O=C(Nc1nnc(-c2ccccc2Cl)o1)C1CCCCC1	-2	8	15
O=C(NCc1noc(-c2ccccc2)n1)c1coc(-c2ccccc2)n1	12	11	-1
SMILES	USP28 inh	USP30 block	USP17 block
CC1(C)Oc2ccc(C(=O)N3CCC([C@@H]4NC(=O)N[C@H]5OCCC[C@H]54)CC3)cc2NC1=O	8	32*	-1
N#Cc1c(-c2ccccc2Cl)c2c([nH]c1=O)-c1ccccc1CC2	0	-8	10
CCOc1ccc(C(=O)CN2C(=O)c3ccccc3OC(C)C2=O)cc1 (configuration not stated)	10	29	11
Cc1nn(CC(=O)Nc2ccc(Br)c3cccnc23)c(=O)c2ccccc12	15	14	65*
NS(=O)(=O)c1cc(C(=O)OCC(=O)c2ccc3c(c2)OCCO3)ccc1Cl	70*	-12	-28
O=C(Cn1nc(-c2ccccc2)cc(NC(=O)c2ccccc2)c1=O)Nc1ccc(F)cc1	14	39*	39*
O=C(c1ccc(Cl)cc1)N1CCCn2c1nc1ccccc12	-9	-27	-2
O=C(c1cnccn1)N1CCc2[nH]c3ccc(F)cc3c2C1	-258	i	-159
CCn1cnc2c1c(=O)n(CC(=O)NCc1ccccc1Cl)c(=O)n2Cc1ccccc1	8	19	55*
O=C(Nc1ccc2c(c1)OCCO2)c1c(-c2ccccc2)nnc2ccccc12	-5	-12	31*
Cc1cc(C(=O)Nc2nnc(CSc3ccccc3)o2)no1	0	7	-4
COc1ccc(C(=O)N2c3ccccc3NC(=O)CC2C)cc1OC (configuration not stated)	10	14	6
O=C(NC1CCN(c2nc(-c3ccccc3)nc3ccccc23)CC1)C1CCOC1 (configuration not stated)	5	-2	-6
CC(C)(C)C(=O)N1CCCC(Cc2cc(C(N)=O)ncn2)CC1 (configuration not stated)	-17	0	-19
Cc1cccc(OCC(=O)Nc2ccc3c(c2)Sc2ncccc2C(=O)N3C)c1	4	-32	14
CC(C)(C)c1ccc(C(=O)Nc2ccc(Oc3cccnc3)nc2)cc1	53*	13	0
CCN[C@H]1C[C@@H](c2ccccc2)OC2(CCN(Cc3cnc(CC)nc3)CC2)C1	-1	14	-13
O=S(=O)(c1cc(F)cc(F)c1)N1CCCn2c(nc3ccccc32)C1	0	38*	32*
Cc1cccc(C(=O)N2CC(C(=O)NC3CCCCC3)C3(CCOCC3)C2)c1 (configuration not stated)	20	23	12
COc1ccc(-c2[nH]nc3c2C(c2ccc(O)c(OC)c2)CC(=O)O3)cc1 (configuration not stated)	-2	-13	-16
Cc1ccc(NC(=O)N2CC[C@H]3COC(=O)N(C)[C@@H]3C2)cc1	10	12	5
CCOc1ccc(S(=O)(=O)N(C)c2ccc(OCC(=O)Nc3ccccc3)cc2)cc1	8	-47	-4
CCC(=O)OCc1cnc(C)c2oc(=O)c(-c3nc(-c4ccccc4)no3)cc12	-276	i	-102
O=C(CSCc1ccccc1F)NCc1ccc(F)cc1	-3	-4	-7
CC1=C(C(=O)OCc2ccc3c(c2)OCO3)C(c2ccccc2C)CC(=O)N1 (configuration not stated)	15	28	13
SMILES	USP28 inh	USP30 block	USP17 block
COc1ccc(CCNC(=O)Cn2c(=O)n(CCCCC(=O)NCc3ccc4c(c3)OCO4)c(=O)c3ccccc32)cc1OC	0	22	28
COc1ccc2c(c1)c(N1CCCC1=O)c(C(=O)NCc1ccccc1F)n2C	2	-5	-1
OC(CN1CCN(c2ccc(F)cc2)CC1)c1ccc2c(c1)CCN2 (configuration not stated)	17	61*	58*
O=C(Nc1cccnc1)[C@H]1C[C@@H]2CCN(c3ncccn3)C[C@H]2O1	3	7	·
COc1ccc(OC)c(-n2nnnc2SCc2ccccn2)c1	8	25	-21
CCc1cc2c(NCc3ccccn3)nc(C)nc2s1	11	7	-1
O=C(NCc1cccc(NC(=O)C2CC2)c1)Nc1cccc2ccccc12	2	16	54*
CCOC(=O)c1cc2c(ccn2-c2ccc(F)cc2)n1CC(=O)N1CCN(C(=O)c2ccco2)CC1	18	45*	36*

Compound activity from PubChem.
